Assay results from PubChem BioAssay (NCATS).
Values joined by “and” are separate entries in the source; they are usually repeats but may differ in a detail not shown here. Equal entries are not always repeated. Inconclusive results are not listed. Active and inactive are the calls of the source. The call rests on the fitted dose curve.
Potency means the concentration at half of the fitted maximal effect.

Assay: Primary qHTS to identify inhibitors of SARS-CoV-2 cell entry (AID 1645846); further: nearly all actives have a fitted effect of over 45% in size
Conditions: SARS-CoV-2 pseudovirus cell entry assay, luminescence; activity change, negative = inhibition: at 57.1 µM (top of the series) unless noted; series mostly up to 57.1 µM
Procedure, shortened: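 Data are normalized to wells receiving SARS-CoV-2-S pseudoparticles and those given bald particles. Entry signal was luciferase luminescence in stable hACE2 Expi293F cells, 48 hr post-infection, after 1 hr compound pretreatment.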
In the case of `O=c1[nH]c(=O)n([C@H]2C[C@H](O)[C@@H](CO)O2)cc1I`, the Potency is reported as 15.8 µM (active).
For `C[C@@H]1C[C@H]2[C@@H]3C[C@H](F)C4=CC(=O)C=C[C@]4(C)[C@@]3(F)[C@@H](O)C[C@]2(C)[C@@]1(O)C(=O)CO`, the “outcome” value was “inactive”.
Compound `CC1(C)O[C@H]2CC(=O)OC[C@]23[C@H]2CC[C@@]4(C)[C@H](c5ccoc5)OC(=O)[C@H]5O[C@]54[C@]2(C)C(=O)C[C@@H]13` has an activity change, negative = inhibition of -13.1%.
With `NC(=O)NC1NC(=O)NC1=O` (stereo not drawn) the “outcome” value was “inactive”.
With `Cc1ccnc(NS(=O)(=O)c2ccc(N)cc2)n1` the “outcome” value was “inactive”.
For `Cc1c(N(C)CS(=O)(=O)O)c(=O)n(-c2ccccc2)n1C`, the activity change, negative = inhibition was 1.77%.
Work on `CCCCCCCCCCCCCCCCCCO` yielded an activity change, negative = inhibition of 0.247%.
With `Cc1ccccc1N1CCN(CCc2nnc3n2CCCC3)CC1` the “outcome” value was “inactive”.
`CCCC(=O)O[C@]1(C(=O)COC(=O)CC)CC[C@H]2[C@@H]3CCC4=CC(=O)CC[C@]4(C)[C@H]3[C@@H](O)C[C@@]21C` showed an activity change, negative = inhibition of -22.2% [at 27.1 µM].
For `COc1ccc(C(=O)c2ccccc2O)c(O)c1`, the “outcome” value was “inactive”.
`CCC[C@@H]1C[C@@H](C(=O)N[C@@H]([C@H]2O[C@H](SC)[C@H](O)[C@@H](O)[C@H]2O)[C@H](C)Cl)N(C)C1` gave an activity change, negative = inhibition of -7.46%.
In the case of `OCCOCCN1CCN(C2=Nc3ccccc3Sc3ccccc32)CC1`, the activity change, negative = inhibition is reported as -1.17%.
In the case of `O=C(NCCO[N+](=O)[O-])c1cccnc1`, the Potency is reported as “inactive”.
For `CO[C@@]1(NC(=O)C(C(=O)O)c2ccc(O)cc2)C(=O)N2C(C(=O)O)=C(CSc3nnnn3C)CO[C@@H]21` (stereo partly drawn), the activity change, negative = inhibition was -1.77%.
`C1COC(NC(C2CC2)C2CC2)=N1` showed an activity change, negative = inhibition of 1.02%.
`CC(=O)OCC(=O)[C@@]1(O)CC[C@H]2[C@@H]3CCC4=CC(=O)C=C[C@]4(C)[C@@]3(F)[C@@H](O)C[C@@]21C` showed an activity change, negative = inhibition of 2.18%.
In the case of `C[C@@H]1CN(c2c(F)c(F)c3c(=O)c(C(=O)O)cn(C4CC4)c3c2F)C[C@H](C)N1`, the “outcome” value is reported as “inactive [at 27.1 µM]”.
In the case of `Cc1cccc(C)c1NC(=O)CC12CCCN1CCC2`, the activity change, negative = inhibition is reported as -23.5%.
In the case of `O=c1[nH]c(=O)n([C@H]2C[C@H](O)[C@@H](CO)O2)cc1F`, the activity change, negative = inhibition is reported as -90.3% and -94.8%.
`CC(=O)O[C@]1(C(C)=O)CC[C@H]2[C@@H]3C[C@H](C)C4=CC(=O)CC[C@]4(C)[C@H]3CC[C@@]21C` gave an activity change, negative = inhibition of -11.3%.
For `O=C(O)c1ccccc1Nc1cccc(C(F)(F)F)c1`, the “outcome” value was “inactive”.
For `CCCCC(CC)CN1CN(CC(CC)CCCC)CC(C)(N)C1` (stereo not drawn), the “outcome” value was “inactive”.
In the case of `O=c1[nH]c(=O)n([C@H]2O[C@H](CO)[C@@H](O)[C@@H]2O)cc1/C=C\Br`, the “outcome” value is reported as “inactive”.
In the case of `CC(=O)Nc1c(I)cc(I)c(C(=O)O)c1I`, the “outcome” value is reported as “inactive”.
In the case of `Cc1c(Nc2ncccc2C(=O)O)cccc1C(F)(F)F`, the “outcome” value is reported as “inactive”.
For `CC(=O)O[C@@H]1C(=O)O[C@@H]2[C@H]1OC(=O)[C@@H]2OC(C)=O`, the activity change, negative = inhibition was -38.2%.
In the case of `CC(C)Cc1ccc(CC(=O)O)cc1`, the “outcome” value is reported as “inactive”.
For `CCCNC(C)C(=O)Nc1ccccc1C` (stereo not drawn), the “outcome” value was “inactive”.
In the case of `Clc1cccc(Cl)c1NC1=NCCN1`, the “outcome” value is reported as “inactive”.
For `C#C[C@]1(O)CC[C@H]2[C@@H]3CCC4=CC(=O)CC[C@@H]4[C@H]3CC[C@@]21CC`, the “outcome” value was “inactive”.
With `CC(=O)CC/C=C(\C)CC/C=C(\C)CC/C=C(\C)CCC=C(C)C` the activity change, negative = inhibition was -24.7%.
In the case of `CCOC(=O)c1ccc(OCCN2C[C@H](O)[C@@H](O)[C@H](O)[C@H]2CO)cc1`, the activity change, negative = inhibition is reported as 0.637%.
For `CC(C)(CO)[C@@H](O)C(=O)NCCCO`, the “outcome” value was “inactive”.
In the case of `CC(C(=O)O)c1ccc2c(c1)[nH]c1ccc(Cl)cc12` (stereo not drawn), the “outcome” value is reported as “inactive”.
For `N#CSCC(=O)O`, the “outcome” value was “inactive”.
Work on `CN=C(NC#N)NCCSCc1nc[nH]c1C` yielded an activity change, negative = inhibition of 4.18%.
Compound `COc1cc(C(=O)NC2CCCNC2)cc(OC)c1OC` (stereo not drawn) has an activity change, negative = inhibition of -15.8%.
Compound `CC(=O)OCC[N+](C)(C)C` has an activity change, negative = inhibition of 3.83%.
